Compounds with a hit are over-represented: about 18% of the library has one in this group of screens.
DT40 TDP1 CPT: growth inhibition of DT40 Tdp1-/-;hTDP1 cells with camptothecin (screen for TDP1 inhibitors) | Potency, µM (doses to about 46.2 µM), usual class: inhibitors | actives 12% (n = 420,000) | chicken DT40 Tdp1-/-;hTDP1 cells + 20 nM CPT, ATP luminescence, 48 h | AID 686979; also: nearly all actives have a fitted effect of over 55% in size
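Chicken DT40 Tdp1-/- cells complemented with human TDP1, 400 cells/well, exposed to compounds plus 20 nM camptothecin for at least 48 h at 37 C; viability read as ATP content by CellTiter-Glo luminescence.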
IL-1B inflam inh: blocks inflammasome-driven IL-1 beta release; THP-1 LPS/ATP IL-1B secretion, AlphaLISA, 16 h; active compounds read low; activity change, % at 57.5 µM; actives 4.7% (n = 360,000); in the data active = activity change below about -50%; inconclusive = mostly about -30% to -49%
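Secreted IL-1B measured by AlphaLISA bead assay after 16 h compound exposure of THP-1 cells; compounds (final up to 57.5 uM) added 1 h before LPS (250 ng/mL) and ATP (1.25 mM) stimulation; lower signal means less secretion.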
TDP1 block: inhibitors of human tyrosyl-DNA phosphodiesterase TDP1 | Q9NUW8 | recombinant TDP1, AlphaScreen DNA substrate cleavage | Potency, µM (series often up to 130 µM), hits mostly inhibitors | AID 485290 | actives 0.28% (n = 350,000); also: nearly all actives have a fitted effect of over 40% in size
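Enzyme-compound mixtures sat 15 min at room temperature, followed by a 5 min reaction with 15 nM final substrate and 10 min with AlphaScreen beads. Recombinant human Tdp1 was used at 1 nM final.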
DT40 TDP1 no CPT: qHTS for Inhibitors of human tyrosyl-DNA phosphodiesterase 1 (TDP1): qHTS in cells in absence of CPT | actives 15% (n = 420,000) | Potency, µM (series often up to 46.2 µM), hits mostly inhibitors | DT40 Tdp1-/- hTDP1 cells, no CPT, ATP luminescence, 48 h; also: nearly all actives have a fitted effect of over 55% in size
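Stably hTDP1-transfected Tdp1-null chicken DT40 cells were treated with library compounds minus camptothecin and grown for at least 48 hr at 37 °C, after which cellular ATP was quantified by luminescence.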
CtBP-E1A blk: inhibitors of CtBP/E1A interaction. AlphaScreen GST-E1A/His-CtBP binding, 1536-well; active compounds read low. activity change, % (test concentration not listed). actives 0.49% (n = 340,000). AID 651724; in the data active = activity change below about -65%; inconclusive = mostly about -30% to -63%
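GST-E1A and His-tagged CtBP (125 nM each as 5X stock) were preincubated with pin-transferred compound for 2 h at 37 °C in the dark, then glutathione donor and nickel acceptor beads were added for 1 h before AlphaScreen reading.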
Six1-Eya2 inh: inhibitors of human Six1/Eya2 interaction; AID 651725; Q15475+O00167; activity change, % (no concentration beside the values); AlphaScreen GST-Six1/His-Eya2 binding, biochemical; active compounds read low; actives 0.56% (n = 360,000); in the data active = activity change below about -65%; inconclusive = mostly about -30% to -63%
Target sequence (O00167 whole entry, looked up): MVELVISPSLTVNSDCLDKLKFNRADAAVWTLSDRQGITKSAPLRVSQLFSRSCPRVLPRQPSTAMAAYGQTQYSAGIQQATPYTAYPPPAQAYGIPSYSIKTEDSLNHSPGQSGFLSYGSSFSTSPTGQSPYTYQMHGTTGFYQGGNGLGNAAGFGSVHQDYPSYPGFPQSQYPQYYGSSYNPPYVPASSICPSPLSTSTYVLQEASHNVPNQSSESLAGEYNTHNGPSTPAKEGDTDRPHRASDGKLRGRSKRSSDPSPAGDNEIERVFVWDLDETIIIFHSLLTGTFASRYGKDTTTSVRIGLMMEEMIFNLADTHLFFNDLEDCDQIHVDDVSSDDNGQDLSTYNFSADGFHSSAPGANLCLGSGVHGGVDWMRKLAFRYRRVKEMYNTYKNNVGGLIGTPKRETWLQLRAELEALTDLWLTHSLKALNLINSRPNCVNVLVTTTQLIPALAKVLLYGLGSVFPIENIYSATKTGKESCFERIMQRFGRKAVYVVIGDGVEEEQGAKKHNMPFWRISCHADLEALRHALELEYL
Target sequence (Q15475 whole entry, looked up): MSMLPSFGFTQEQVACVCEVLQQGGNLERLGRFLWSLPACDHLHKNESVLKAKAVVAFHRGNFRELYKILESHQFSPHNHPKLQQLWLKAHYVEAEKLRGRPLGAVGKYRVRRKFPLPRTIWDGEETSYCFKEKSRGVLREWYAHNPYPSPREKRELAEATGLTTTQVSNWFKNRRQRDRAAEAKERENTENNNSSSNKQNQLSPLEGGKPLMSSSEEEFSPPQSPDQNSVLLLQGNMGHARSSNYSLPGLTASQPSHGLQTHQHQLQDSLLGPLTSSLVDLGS
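Compounds are tested against tagged Six1 and Eya2 proteins bridged by glutathione donor and nickel acceptor beads; after a one-hour incubation at 37 °C without light, AlphaScreen emission is recorded.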
Hits are given with their value; ! = not active in a repeat. Unless noted, calls follow the shape of the dose curve; as a rule, active = well fitted curve in the direction sought with a large enough effect; inconclusive = small, poorly fitted or top-dose-only effect, or another doubt; inactive = no such curve, though single readings can be large; an effect the other way counts as inactive or inconclusive.

What do the screens show for `CN(Cc1ccccc1)S(=O)(=O)c1ccc(NC(=O)C2CCCCC2C(=O)O)cc1` (configuration not stated)?
DT40 TDP1 CPT: inactive; IL-1B inflam inh: inactive; TDP1 block: inactive; DT40 TDP1 no CPT: inactive; CtBP-E1A blk: inactive; Six1-Eya2 inh: inactive

Results for O=C(CN1C(=O)c2ccccc2C1=O)Nc1ccc(S(=O)(=O)NCC2CCCO2)cc1 (configuration not stated) ?
DT40 TDP1 CPT: inactive; IL-1B inflam inh: inactive; TDP1 block: inactive; DT40 TDP1 no CPT: inactive; CtBP-E1A blk: inactive; Six1-Eya2 inh: inactive

What do the screens show for `COc1ccc(CN2CCC(C(=O)NC(c3ccc4c(c3)OCO4)c3ccccn3)CC2)cc1` (configuration not stated)?
DT40 TDP1 CPT: inactive; IL-1B inflam inh: inactive; DT40 TDP1 no CPT: inactive; CtBP-E1A blk: inactive; Six1-Eya2 inh: inactive

How did O=C(Nc1cccnc1)c1ccc([N+](=O)[O-])o1 do in these assays?
DT40 TDP1 CPT: 9.2µM; IL-1B inflam inh: -91.7; DT40 TDP1 no CPT: 14.6µM; CtBP-E1A blk: inactive; Six1-Eya2 inh: inactive

Results for C[C@@H]1CN([C@@H](C)CO)S(=O)(=O)c2ccc(Br)cc2O[C@H]1CN(C)C(=O)C1CCCCC1 ?
DT40 TDP1 CPT: 25.9µM; IL-1B inflam inh: inactive; DT40 TDP1 no CPT: 16.4µM; CtBP-E1A blk: inactive; Six1-Eya2 inh: inactive

How did O=C(Nc1cccc(Cl)c1)c1ccc2c(c1)CCN2S(=O)(=O)c1ccccc1 do in these assays?
DT40 TDP1 CPT: 13µM; TDP1 block: inactive; DT40 TDP1 no CPT: 20.6µM

What do the screens show for `Cc1cc(OCc2cc(C(=O)N3CCC(Oc4cccnc4)CC3)no2)cc(C)c1Cl`?
DT40 TDP1 CPT: 13µM; IL-1B inflam inh: -62; TDP1 block: inactive; DT40 TDP1 no CPT: 15µM; CtBP-E1A blk: inactive; Six1-Eya2 inh: inactive

Results for CCc1nnc(NC(=O)c2cc(S(=O)(=O)N3CCOCC3)ccc2N2CCCCC2)s1 ?
DT40 TDP1 CPT: inactive; IL-1B inflam inh: -70; TDP1 block: inactive; DT40 TDP1 no CPT: inconclusive; CtBP-E1A blk: inactive; Six1-Eya2 inh: inactive

What do the screens show for `C[C@H](CO)N1C[C@H](C)[C@@H](CN(C)C(=O)NC2CCCCC2)Oc2c(NS(=O)(=O)c3ccccc3)cccc2C1=O`?
DT40 TDP1 CPT: inactive; IL-1B inflam inh: inactive; TDP1 block: inactive; DT40 TDP1 no CPT: inactive; CtBP-E1A blk: inactive; Six1-Eya2 inh: inactive

What do the screens show for `O=C(Nc1ccc2c(c1)OCCO2)C(c1cc2ccccc2o1)N1CCC(Cc2ccccc2)CC1` (configuration not stated)?
DT40 TDP1 CPT: inconclusive; IL-1B inflam inh: inactive; DT40 TDP1 no CPT: inconclusive; CtBP-E1A blk: inactive; Six1-Eya2 inh: inactive

What do the screens show for `COc1cccc(NS(=O)(=O)c2ccc3[nH]cc(C(=O)N(C)Cc4ccco4)c(=O)c3c2)c1`?
DT40 TDP1 CPT: 23µM!; IL-1B inflam inh: inactive; TDP1 block: inactive; DT40 TDP1 no CPT: 23µM!; CtBP-E1A blk: inactive; Six1-Eya2 inh: inactive

How did Cc1c(CCNC(=O)c2ccco2)sc2nc(-c3ccc(F)cc3)nn12 do in these assays?
DT40 TDP1 CPT: 21µM; TDP1 block: inactive; DT40 TDP1 no CPT: 23µM

Results for CCn1c(=NC(=O)C2COc3ccccc3O2)sc2c(C)ccc(OC)c21 (configuration not stated) ?
DT40 TDP1 CPT: 20.6µM; IL-1B inflam inh: inactive; DT40 TDP1 no CPT: 11.6µM; CtBP-E1A blk: inactive; Six1-Eya2 inh: inactive

Results for O=C(COc1ccc(-c2nnco2)cc1)Nc1ccc(F)c(Cl)c1 ?
DT40 TDP1 CPT: inactive; IL-1B inflam inh: inactive; TDP1 block: inactive; DT40 TDP1 no CPT: inconclusive; CtBP-E1A blk: inactive; Six1-Eya2 inh: inactive

How did Cc1ccc(Cc2c(-c3ccco3)nc3ccc(C)cn23)cc1 do in these assays?
DT40 TDP1 CPT: 16µM; IL-1B inflam inh: inactive; DT40 TDP1 no CPT: 13µM; CtBP-E1A blk: inconclusive; Six1-Eya2 inh: inactive

What do the screens show for `Cc1ccc(C(=O)NCC2(c3ccccc3)CCCC2)cc1`?
DT40 TDP1 CPT: 11.6µM; IL-1B inflam inh: inactive; TDP1 block: inactive; DT40 TDP1 no CPT: 11.6µM; CtBP-E1A blk: inactive; Six1-Eya2 inh: inactive

What do the screens show for `COc1ccc(-c2nc3c4ccccc4ccn3c2CN2CCOCC2)cc1OC`?
DT40 TDP1 CPT: 14.6µM; IL-1B inflam inh: inconclusive; DT40 TDP1 no CPT: inconclusive; Six1-Eya2 inh: inactive

Results for O=S(=O)(Nc1nc2n(n1)C(c1ccccc1)C=C(c1ccc(Cl)cc1)N2)c1ccccc1 (configuration not stated) ?
DT40 TDP1 CPT: inactive; DT40 TDP1 no CPT: inactive

Screening results (PubChem)
